Bioassay records as filed in PubChem BioAssay.
HT1080-NT tox = qHTS for induction of synthetic lethality in tumor cells producing 2HG: qHTS for the HT-1080-NT fibrosarcoma cell line; HT-1080-NT fibrosarcoma viability, CellTiter-Glo ATP luminescence, 48 h; Potency, µM (titrated, usually from 46.1 µM), usual class: cytotoxic; 360,000 compounds, 1.6% hits; AID 686970, 2013;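 note: NT is the 2HG producing partner of a matched IDH1 knockdown line; nearly all actives have a fitted effect of over 55% in size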
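Toxicity toward the 2HG-producing NT line was scored as %Activity, normalised to DMSO and no-cell wells, from CellTiter-Glo luminescence after 48 hours' treatment.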
KB-V1 cytotox = qHTS assay for MDR1-selective chemotherapeutics: Primary screen using the drug-selected MDR subline cells KB-V1 | KB-V1 MDR cells viability, CellTiter-Glo, 72 h | 400,000 compounds, 3.4% hits | Potency, µM (doses to about 46.1 µM), actives largely listed as cytotoxic; note: nearly all actives have a fitted effect of over 60% in size
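Cytotoxicity toward P-gp-expressing KB-V1 cells was determined as loss of CellTiter-Glo luminescence after 72 h at 37 degrees C. Compounds were tested in quantitative HTS format across a concentration range, with curves fitted to normalized data.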
TDP1 cell noCPT = qHTS for Inhibitors of human tyrosyl-DNA phosphodiesterase 1 (TDP1): qHTS in cells in absence of CPT; 420,000 compounds, 15% hits; DT40 Tdp1-/- hTDP1 cells, no CPT, ATP luminescence, 48 h; Potency, µM (series often up to 46.2 µM), actives largely listed as inhibitors; AID 686978, 2013; note: nearly all actives have a fitted effect of over 55% in size
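DT40 Tdp1-/-;hTDP1 cells, no CPT (DMSO vehicle only), 400 cells/well; compounds pin-transferred; ≥48 hr, 37 °C; CellTiter-Glo 30 min RT dark, luminescence read.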
HT1080 IDH1KD tx = qHTS for induction of synthetic lethality in tumor cells producing 2HG: qHTS for the HT-1080-IDH1KD cell line. HT-1080 IDH1 knockdown viability, ATP luminescence, 48 h. Potency, µM (top dose mostly 46.1 µM), hits mostly cytotoxic. 360,000 compounds, 2% hits. AID 686971, 2013
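Viability of IDH1-knockdown HT-1080 fibrosarcoma cells was assessed by CellTiter-Glo after 48 h at 37 °C with titrated compound; concentration-effect curves were classified by fit quality and response size.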
TDP1 cell CPT = qHTS for Inhibitors of human tyrosyl-DNA phosphodiesterase 1 (TDP1): qHTS in cells in presence of CPT; Potency, µM (top dose mostly 46.2 µM), most hits filed as inhibitors; 420,000 compounds, 12% hits; chicken DT40 Tdp1-/-;hTDP1 cells + 20 nM CPT, ATP luminescence, 48 h; AID 686979, 2013; note: nearly all actives have a fitted effect of over 55% in size
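Chicken DT40 Tdp1-/- cells complemented with human TDP1, 400 cells/well, exposed to compounds plus 20 nM camptothecin for at least 48 h at 37 C; viability read as ATP content by CellTiter-Glo luminescence.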
KB-3-1 cytotox = qHTS assay for MDR1-selective chemotherapeutics: Primary screen using the parental adenocarcinoma cell KB-3-1; KB-3-1 viability, CellTiter-Glo ATP luminescence, 72 h; Potency, µM (titrated, usually from 46.1 µM), most hits filed as cytotoxic; 400,000 compounds, 1.4% hits; note: nearly all actives have a fitted effect of over 60% in size
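Multi-concentration cytotoxicity screen in KB-3-1 cells grown in DMEM lacking phenol red with 10% FBS. After 72 h at 37 °C with compound, ATP-dependent luminescence was recorded.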
Each line names hits and unclear results; the compound was inactive in the other large screens. Sampled rows, rich in hits. Any-hit rate of the full collection: about 19%. Calls come from the whole dose curve; as a rule, active = well fitted curve in the direction sought with a large enough effect; inconclusive = small, poorly fitted or top-dose-only effect, or another doubt; inactive = no such curve, though single readings can be large; an effect the other way counts as inactive or inconclusive.

Fc1ccccc1Nc1nc(N2CCOCC2)nc(N2CCOCC2)n1	TDP1 cell noCPT inconclusive, TDP1 cell CPT 21µM
Cc1cc(Br)ccc1OCCCCNCCO	TDP1 cell noCPT 21µM, TDP1 cell CPT 23µM
Cc1ccc(C(=O)NCC(=O)O)o1	none
COc1ccc(S(=O)(=O)N(CCc2ccccc2)CC(=O)Nc2cc(C)cc(C)c2)cc1OC	TDP1 cell noCPT inconclusive, TDP1 cell CPT inconclusive (no result: HT1080-NT tox, HT1080 IDH1KD tx)
CCc1nc2ccc(C(=O)Nc3ccc(Cl)c(Cl)c3)cn2c1N(C)Cc1ccc(OC)cc1	HT1080-NT tox inconclusive, KB-V1 cytotox inconclusive, TDP1 cell noCPT inconclusive, HT1080 IDH1KD tx inconclusive, TDP1 cell CPT 16µM
O=C(Nc1ccc(-c2nc3ccccc3[nH]2)cc1)c1c(F)c(F)c(F)c(F)c1F	none
CCCCN(CC)CCCNC(=O)c1cn(CC)c2ccc(S(=O)(=O)N3CCc4ccccc4C3)cc2c1=O	TDP1 cell noCPT 18µM, TDP1 cell CPT 16µM, KB-3-1 cytotox inconclusive
Cc1ccc(NC(=O)Cn2cc(C(=O)C3CCCCC3)c3ccccc32)c(C)c1	KB-V1 cytotox inconclusive, TDP1 cell noCPT inconclusive, TDP1 cell CPT inconclusive (no result: HT1080-NT tox, HT1080 IDH1KD tx)
c1ccc(Cn2ncc3c(N4CCN(c5ccccc5)CC4)ncnc32)cc1	KB-V1 cytotox inconclusive, TDP1 cell noCPT 16.4µM, TDP1 cell CPT 18.4µM
CCc1c(C(=O)Nc2ccncc2)csc1C	KB-V1 cytotox 16µM, TDP1 cell noCPT 21µM, TDP1 cell CPT inconclusive
CCN(CC)CCCNC(=O)c1cn(CC)c2ccc(S(=O)(=O)N(C)C3CCCCC3)cc2c1=O	KB-V1 cytotox inconclusive
O=C(NCc1cccs1)c1csc([C@@H]2C[C@H](O)[C@@H](CO)O2)n1	none
Cc1ccc(NCC(=O)N/N=C/c2ccc(C(=O)O)cc2)cc1	none
COC(=O)c1ccc(/C=C/c2ccc3cccc(OC)c3n2)cc1	KB-V1 cytotox inconclusive, TDP1 cell noCPT inconclusive, TDP1 cell CPT inconclusive
c1ccc(OCCCn2ccnc2)cc1	KB-V1 cytotox inconclusive
O=C(Nc1ccc(C(F)(F)F)cc1)c1cnc(N2CCN(c3ccccn3)CC2)c2ccccc12	TDP1 cell noCPT inconclusive, TDP1 cell CPT 21µM
CCN1CCN(c2cc(C)c3cc(NC(=O)c4cccc(C(F)(F)F)c4)ccc3n2)CC1	TDP1 cell noCPT 13µM, TDP1 cell CPT 10µM (no result: HT1080-NT tox, HT1080 IDH1KD tx)
Cc1ccc(C(=O)/C=C/c2cn(CN3CCN(C)CC3)c3ccccc23)cc1	HT1080-NT tox inconclusive, TDP1 cell noCPT inconclusive, HT1080 IDH1KD tx inconclusive
COc1ccc(N2CCN(C(=O)c3ccc(N4C(=O)NC5CC4(C)Oc4ccccc45)cc3)CC2)cc1 (stereo unspecified)	TDP1 cell noCPT inconclusive, TDP1 cell CPT 29µM
Clc1ccc(CO/N=C/c2cccs2)cc1	none
CCCNC(=O)c1cc(C2CCCN(C(=O)c3ccc(OC)cc3)C2)on1 (stereo unspecified)	none
CCCCCCSc1cccc(-c2nc3ccc(C)cn3c2NCc2ccccc2)c1	HT1080-NT tox inconclusive, TDP1 cell noCPT 21µM, TDP1 cell CPT 23µM
CCCCN1CCCCC1(C)C(=O)NCc1cccc(OC)c1 (stereo unspecified)	TDP1 cell noCPT inconclusive
